# Data taken from PubChem BioAssay (EPA / NIEHS).
# Records with an inconclusive call do not appear. The source holds several records for some structures; these can differ, active in one and inactive in another. The source made the active and inactive calls. The calls were made as follows, unless noted: active = hit-call score of the fitted dose curve at least 0.9, where 1 is the maximum; inconclusive = response in the unintended direction; inactive = score below 0.9.
# Experiments:
# [1] = read-out: Intercellular Adhesion Molecule 1 (ICAM1), ICAM1 (gene 3383); assay: BSK_3C_ICAM1: BioMAP Diversity Plus: 3C Assay for Intercellular Adhesion Molecule 1 (ICAM1) Biomarker Activity (AID 2283003; active = hit-call score of the fitted dose curve at least 0.9, where 1 is the maximum; inactive = score below 0.9); conditions: primary human endothelial cells (HUVEC); actives raise or lower the signal
# Summary of the method: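 ICAM-1 levels measured by ELISA after HUVEC cultures in the 3C system had been dosed for 24 h. Gain or loss of signal relative to DMSO was fitted in both directions.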
# [2] = target: Retinoic acid receptor alpha (Homo sapiens) (UniProt P10276); assay: ATG_RARa_TRANS: Attagene TRANS-FACTORIAL HepG2 Assay for human Retinoic Acid Receptor alpha (RARa) (AID 2283005)
# Chain of Retinoic acid receptor alpha (Homo sapiens) (P10276 whole entry, looked up, the tested form may be a part): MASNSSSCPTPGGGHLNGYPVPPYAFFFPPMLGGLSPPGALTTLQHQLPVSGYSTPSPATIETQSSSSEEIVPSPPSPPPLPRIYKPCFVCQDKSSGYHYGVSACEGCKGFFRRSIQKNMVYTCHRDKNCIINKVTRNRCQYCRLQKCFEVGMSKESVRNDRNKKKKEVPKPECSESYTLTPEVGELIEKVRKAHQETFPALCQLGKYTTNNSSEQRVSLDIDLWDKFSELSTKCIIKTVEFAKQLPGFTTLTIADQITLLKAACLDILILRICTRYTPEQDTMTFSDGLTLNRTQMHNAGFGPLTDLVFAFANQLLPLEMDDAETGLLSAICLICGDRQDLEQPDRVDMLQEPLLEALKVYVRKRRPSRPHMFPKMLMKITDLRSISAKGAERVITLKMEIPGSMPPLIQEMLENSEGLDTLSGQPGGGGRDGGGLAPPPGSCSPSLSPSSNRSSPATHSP
# Summary of the method: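 HepG2 transiently transfected with multiplex GAL4-UAS reporter units including a human RARa–GAL4 chimera; 24 h compound exposure. Reporter mRNA quantified by RT-PCR, 6-FAM labeling and capillary electrophoresis; gain of signal versus DMSO.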
# [3] = BSK_3C_Proliferation: Cell Proliferation Assessment in the BioMAP Diversity Plus: 3C Assay (AID 2283006; active = hit-call score of the fitted dose curve at least 0.9, where 1 is the maximum; inactive = score below 0.9;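 as to AC50: potency may reflect either rise or fall in cell number versus DMSO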); conditions: primary human endothelial cells (HUVEC)
# Summary of the method: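 Read-out is total protein by SRB absorbance at 560 nm, taken as a proxy for relative cell number. Primary human umbilical vein endothelium cultured below confluence was dosed for 48 h, TCA-fixed and SRB-stained; curves were fitted bidirectionally versus DMSO.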
# [4] = target: human RAR-related Orphan Receptor gamma (RORg), RORC (gene 6097) (UniProt P51449); assay: ATG_RORg_TRANS: Attagene TRANS-FACTORIAL HepG2 Assay for human RAR-related Orphan Receptor gamma (RORg) (AID 2283011)
# Chain of human RAR-related Orphan Receptor gamma (RORg), RORC (gene 6097) (P51449 whole entry, looked up, the tested form may be a part): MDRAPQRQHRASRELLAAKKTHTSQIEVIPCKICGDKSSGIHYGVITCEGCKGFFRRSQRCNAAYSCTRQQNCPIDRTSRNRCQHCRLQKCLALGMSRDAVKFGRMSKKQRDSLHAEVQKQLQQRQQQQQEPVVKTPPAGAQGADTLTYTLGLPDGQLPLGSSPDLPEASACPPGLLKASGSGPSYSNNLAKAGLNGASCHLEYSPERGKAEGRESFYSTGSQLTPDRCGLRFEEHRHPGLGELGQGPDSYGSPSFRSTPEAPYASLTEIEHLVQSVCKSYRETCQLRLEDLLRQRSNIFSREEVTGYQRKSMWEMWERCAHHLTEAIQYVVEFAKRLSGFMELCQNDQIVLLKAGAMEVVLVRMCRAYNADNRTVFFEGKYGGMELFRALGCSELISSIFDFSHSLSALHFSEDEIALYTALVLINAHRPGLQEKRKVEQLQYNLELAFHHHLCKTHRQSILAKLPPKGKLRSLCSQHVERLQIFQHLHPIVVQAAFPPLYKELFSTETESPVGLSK
# Summary of the method: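 Reporter transcripts from a transfected RORg-GAL4 chimera in HepG2 cells were quantified 24 h after dosing by RT-PCR, 6-FAM labelling, HpaI digestion and capillary electrophoresis; increases over DMSO baseline were fitted.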
# [5] = target: Retinoic acid receptor RXR-alpha (Homo sapiens) (UniProt P19793); assay: ATG_RXRa_TRANS: Attagene TRANS-FACTORIAL HepG2 Assay for human Retinoid X Receptor alpha (RXRa) (AID 2283012)
# Chain of Retinoic acid receptor RXR-alpha (Homo sapiens) (P19793 whole entry, looked up, the tested form may be a part): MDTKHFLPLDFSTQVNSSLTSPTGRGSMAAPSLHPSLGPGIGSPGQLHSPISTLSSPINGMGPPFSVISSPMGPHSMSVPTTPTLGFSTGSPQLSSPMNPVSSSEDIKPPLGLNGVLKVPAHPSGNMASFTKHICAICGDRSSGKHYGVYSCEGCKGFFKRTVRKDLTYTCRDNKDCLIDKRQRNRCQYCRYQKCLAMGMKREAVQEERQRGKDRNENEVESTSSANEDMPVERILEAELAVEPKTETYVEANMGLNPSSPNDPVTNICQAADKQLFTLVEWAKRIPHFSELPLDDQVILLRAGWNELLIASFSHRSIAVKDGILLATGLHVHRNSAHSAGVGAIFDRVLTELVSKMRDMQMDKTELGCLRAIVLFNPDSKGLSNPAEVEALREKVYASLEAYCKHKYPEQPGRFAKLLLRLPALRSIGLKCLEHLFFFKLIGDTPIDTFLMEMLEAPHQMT
# Summary of the method: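 Transient transfection of human HepG2 with multiple GAL4-UAS reporter constructs; 24 h compound exposure; total RNA isolated, reverse-transcribed, PCR-amplified, 6-FAM labelled, HpaI-cut, resolved by capillary electrophoresis. Positive-direction fit versus DMSO.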
# [6] = target: human Retinoid X Receptor beta (RXRb), RXRB (gene 6257) (UniProt P28702); assay: ATG_RXRb_TRANS: Attagene TRANS-FACTORIAL HepG2 Assay for human Retinoid X Receptor beta (RXRb) (AID 2283013)
# Chain of human Retinoid X Receptor beta (RXRb), RXRB (gene 6257) (P28702 whole entry, looked up, the tested form may be a part): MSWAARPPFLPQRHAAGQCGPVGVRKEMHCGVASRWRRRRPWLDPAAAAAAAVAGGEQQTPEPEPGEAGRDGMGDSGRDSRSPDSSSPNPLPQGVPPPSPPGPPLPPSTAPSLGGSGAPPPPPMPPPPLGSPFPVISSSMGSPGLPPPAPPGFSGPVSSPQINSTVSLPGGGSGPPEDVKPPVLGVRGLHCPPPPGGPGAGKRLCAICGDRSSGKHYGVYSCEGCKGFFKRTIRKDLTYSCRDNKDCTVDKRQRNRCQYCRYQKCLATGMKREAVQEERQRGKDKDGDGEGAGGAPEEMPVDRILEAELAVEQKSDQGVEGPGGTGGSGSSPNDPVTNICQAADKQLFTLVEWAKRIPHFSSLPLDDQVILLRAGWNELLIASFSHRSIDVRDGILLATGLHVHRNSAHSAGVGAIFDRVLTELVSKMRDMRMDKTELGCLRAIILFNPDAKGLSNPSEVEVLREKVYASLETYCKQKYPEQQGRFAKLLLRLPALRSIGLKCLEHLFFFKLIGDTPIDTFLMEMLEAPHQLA
# Summary of the method: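 Transfect HepG2 with GAL4-UAS multi-reporter constructs (chimeric NR-Gal4, TRANS format); dose compound 24 h; isolate RNA, RT-PCR, FAM primer extension, HpaI digest; quantify by capillary electrophoresis; positive direction vs DMSO.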
# [7] = target: Peroxisome proliferator-activated receptor gamma (Homo sapiens) (UniProt P37231); assay: ATG_PPARg_TRANS: Attagene TRANS-FACTORIAL HepG2 Assay for human Peroxisome Proliferator-activated Receptor-gamma (PPARg) (AID 2283007)
# Chain of Peroxisome proliferator-activated receptor gamma (Homo sapiens) (P37231 whole entry, looked up, the tested form may be a part): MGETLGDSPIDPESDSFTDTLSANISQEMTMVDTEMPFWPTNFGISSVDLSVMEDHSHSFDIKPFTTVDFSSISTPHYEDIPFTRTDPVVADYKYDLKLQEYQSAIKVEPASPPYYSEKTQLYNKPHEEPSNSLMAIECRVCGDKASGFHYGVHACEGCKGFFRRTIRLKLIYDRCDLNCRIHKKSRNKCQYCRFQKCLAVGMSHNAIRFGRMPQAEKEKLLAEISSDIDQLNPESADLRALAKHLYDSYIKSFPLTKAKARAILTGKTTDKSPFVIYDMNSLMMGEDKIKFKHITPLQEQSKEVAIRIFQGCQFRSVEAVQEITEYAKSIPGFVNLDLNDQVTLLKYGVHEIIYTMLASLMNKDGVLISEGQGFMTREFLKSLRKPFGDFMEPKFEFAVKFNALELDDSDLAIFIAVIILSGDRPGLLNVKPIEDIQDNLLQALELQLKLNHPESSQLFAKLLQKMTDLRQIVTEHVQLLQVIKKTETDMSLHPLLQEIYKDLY
# Summary of the method: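 HepG2 cells transiently transfected with multiplexed GAL4-UAS reporter units and exogenous chimeric NR-Gal4 proteins; reporter mRNA quantified after 24 h compound exposure by RT-PCR, fluorescent labelling, HpaI digestion and capillary electrophoresis; gain-of-signal fitted versus DMSO baseline.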
# [8] = target: Nuclear receptor subfamily 1 group I member 2 (Homo sapiens) (UniProt O75469); assay: ATG_PXR_TRANS: Attagene TRANS-FACTORIAL HepG2 Assay for human Pregnane X Receptor (PXR) (AID 2283008)
# Chain of Nuclear receptor subfamily 1 group I member 2 (Homo sapiens) (O75469 whole entry, looked up, the tested form may be a part): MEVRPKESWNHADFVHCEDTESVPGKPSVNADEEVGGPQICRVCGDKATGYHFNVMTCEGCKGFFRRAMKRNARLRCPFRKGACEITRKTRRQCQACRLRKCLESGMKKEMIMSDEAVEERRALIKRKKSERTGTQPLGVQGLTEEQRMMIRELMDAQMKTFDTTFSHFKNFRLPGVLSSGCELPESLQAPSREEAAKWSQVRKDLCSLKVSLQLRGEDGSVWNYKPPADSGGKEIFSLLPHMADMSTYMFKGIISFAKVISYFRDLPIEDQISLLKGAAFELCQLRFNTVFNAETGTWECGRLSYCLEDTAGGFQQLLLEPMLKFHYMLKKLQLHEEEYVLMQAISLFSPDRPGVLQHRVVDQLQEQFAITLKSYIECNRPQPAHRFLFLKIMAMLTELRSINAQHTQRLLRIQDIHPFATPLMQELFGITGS
# Summary of the method: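 Fluorescence intensity of FAM-labelled, HpaI-digested reporter amplicons, separated by capillary electrophoresis, quantifies induction. HepG2 cells with PXR-Gal4 trans-reporter system were exposed 24 h; DMSO defines baseline.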
# [9] = target: human RAR-related Orphan Receptor beta (RORb), RORB (gene 6096) (UniProt Q92753); assay: ATG_RORb_TRANS: Attagene TRANS-FACTORIAL HepG2 Assay for human RAR-related Orphan Receptor beta (RORb) (AID 2283010)
# Chain of human RAR-related Orphan Receptor beta (RORb), RORB (gene 6096) (Q92753 whole entry, looked up, the tested form may be a part): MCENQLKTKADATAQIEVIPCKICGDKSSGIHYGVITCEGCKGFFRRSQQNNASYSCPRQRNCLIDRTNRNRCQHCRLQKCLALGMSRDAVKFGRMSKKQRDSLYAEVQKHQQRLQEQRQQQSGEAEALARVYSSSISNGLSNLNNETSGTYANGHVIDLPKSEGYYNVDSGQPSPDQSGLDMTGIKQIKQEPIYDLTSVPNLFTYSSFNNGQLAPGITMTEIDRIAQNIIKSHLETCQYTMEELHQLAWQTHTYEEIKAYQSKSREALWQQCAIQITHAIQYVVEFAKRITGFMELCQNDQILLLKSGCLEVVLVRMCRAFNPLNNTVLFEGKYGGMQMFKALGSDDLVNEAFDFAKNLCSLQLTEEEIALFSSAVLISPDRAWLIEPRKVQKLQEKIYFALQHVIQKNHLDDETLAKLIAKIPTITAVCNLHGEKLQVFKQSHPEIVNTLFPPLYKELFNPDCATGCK
# Summary of the method: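 Readout is reporter-gene mRNA induction, detected as fluorescence after RT-PCR and capillary electrophoresis, fitted for gain of signal against DMSO controls. Transiently transfected HepG2 liver cells carrying GAL4-UAS reporter constructs were treated for 24 hours.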
smiles,measurement,setting,value
O=Cc1ccco1,outcome,[1],inactive
same,outcome,[2],inactive
same,outcome,[3],inactive
same,outcome,[4],inactive
same,outcome,[5],inactive
same,outcome,[6],inactive
c1ccc(N=Nc2ccccc2)cc1,outcome,[1],inactive
same,outcome,[3],inactive
same,AC50,[7],43 µM (active)
same,outcome,[8],inactive
same,outcome,[5],inactive
same,outcome,[6],inactive
c1ccc2c(c1)oc1ccccc12,outcome,[1],inactive
same,outcome,[3],inactive
O=C(O)C1C2CCC(O2)C1C(=O)O (configuration not stated),outcome,[1],inactive
same,outcome,[2],inactive
same,AC50,[3],20.5 µM (active)
same,outcome,[8],inactive
same,outcome,[4],inactive
same,outcome,[5],inactive
same,outcome,[6],inactive
CC(C)(C)C(O)(CCc1ccc(Cl)cc1)Cn1cncn1 (configuration not stated),outcome,[1],inactive
same,outcome,[3],inactive
same,outcome,[7],inactive
same,AC50,[8],0.977 µM (active)
same,outcome,[5],inactive
Cc1cc(N=Nc2ccccc2C)ccc1N,outcome,[1],inactive
same,AC50,[3],13 µM (active)
same,AC50,[7],18.3 µM (active)
same,AC50,[8],20.7 µM (active)
same,outcome,[5],inactive
same,outcome,[6],inactive
C[C@]12C=CC3=C4CCC(=O)C=C4CC[C@H]3[C@@H]1CC[C@@H]2O,outcome,[1],inactive
same,AC50,[3],6.61 µM (active)
same,outcome,[7],inactive
same,AC50,[8],26.9 µM (active)
same,outcome,[8],inactive
same,outcome,[9],inactive
same,outcome,[5],inactive
same,outcome,[6],inactive
CCCCCCCCCCCCCN1CC(C)OC(C)C1 (configuration not stated),outcome,[1],inactive
same,AC50,[3],14.5 µM (active)
same,outcome,[7],inactive
same,AC50,[8],26.2 µM (active)
same,AC50,[5],26.4 µM (active)
same,AC50,[6],26.6 µM (active)
Clc1ccccc1Cl,outcome,[1],inactive
same,outcome,[3],inactive
same,outcome,[7],inactive
O=C(Oc1ccc(Br)cc1)N1CCN2CCC1CC2,outcome,[1],inactive
same,outcome,[3],inactive
same,outcome,[7],inactive
same,outcome,[8],inactive
same,outcome,[5],inactive
CN(C)c1ccc(C(=O)c2ccc(N(C)C)cc2)cc1,outcome,[1],inactive
same,AC50,[3],1.68 µM (active)
same,AC50,[7],6.44 µM (active)
same,outcome,[8],inactive
same,outcome,[4],inactive
same,outcome,[6],inactive
Cn1cc(-c2ccccc2)c(=O)c(-c2cccc(C(F)(F)F)c2)c1,outcome,[1],inactive
same,outcome,[3],inactive
same,outcome,[7],inactive
same,AC50,[8],4.04 µM (active)
same,outcome,[4],inactive
ClCCOCCCl,outcome,[1],inactive
same,outcome,[3],inactive
same,outcome,[7],inactive
same,outcome,[8],inactive
same,outcome,[5],inactive
same,outcome,[6],inactive
C=CCc1ccc2c(c1)OCO2,outcome,[1],inactive
same,outcome,[3],inactive
same,outcome,[7],inactive
same,outcome,[8],inactive
same,outcome,[5],inactive
same,outcome,[6],inactive
O=C(Nc1ccccc1)c1ccccc1I,outcome,[1],inactive
same,outcome,[3],inactive
same,AC50,[7],17.8 µM (active)
same,AC50,[8],10.6 µM (active)
same,outcome,[9],inactive
same,outcome,[5],inactive
same,outcome,[6],inactive
CCCCCCCCn1sccc1=O,AC50,[1],11.7 µM (active)
same,AC50,[3],0.796 µM (active)
same,AC50,[7],9.45 µM (active)
same,AC50,[8],10.7 µM (active)
same,outcome,[4],inactive
same,AC50,[6],15.4 µM (active)
CN(C)[C@@H]1C(=O)C(C(N)=O)=C(O)[C@@]2(O)C(=O)C3=C(O)c4c(O)cccc4[C@@](C)(O)[C@H]3C[C@@H]12,outcome,[1],inactive
same,outcome,[3],inactive
same,outcome,[7],inactive
same,outcome,[8],inactive
CO[C@@H]1[C@H](OC(=O)NC(=O)CCl)CC[C@]2(CO2)[C@H]1[C@@]1(C)O[C@@H]1CC=C(C)C,outcome,[1],inactive
same,AC50,[3],0.00962 µM (active)
same,outcome,[7],inactive
same,outcome,[8],inactive
same,outcome,[9],inactive
same,outcome,[5],inactive
same,outcome,[6],inactive
CC(C)(OOC(C)(C)c1ccccc1)c1ccccc1,outcome,[1],inactive
same,AC50,[3],31.1 µM (active)
same,outcome,[7],inactive
same,AC50,[8],7.09 µM (active)
same,outcome,[4],inactive
same,outcome,[5],inactive
same,AC50,[6],12.4 µM (active)
Brc1ccc(Oc2ccccc2)cc1,outcome,[1],inactive
same,outcome,[3],inactive
same,outcome,[7],inactive
same,outcome,[8],inactive
same,outcome,[5],inactive
same,AC50,[6],69.7 µM (active)
CCC(C)c1ccc(O)cc1 (configuration not stated),outcome,[1],inactive
same,outcome,[3],inactive
same,outcome,[8],inactive
same,AC50,[6],100 µM (active)
[O-][Cl+]O,outcome,[1],inactive
same,outcome,[3],inactive
same,outcome,[8],inactive
same,outcome,[6],inactive
